Values joined by “and” are separate entries in the source; they are usually repeats but may differ in a detail not shown here. Identical values can stand only once. Records with an inconclusive call do not appear. A call without a number means that no potency is given here. Active and inactive are the calls of the source. The call rests on the fitted dose curve; in most records, active means well fitted cell-killing curve with a large enough effect; inconclusive means small, poorly fitted or top-dose-only effect; inactive means flat fitted curve, though single readings scatter.
Experiment: qHTS of pediatric cancer cell lines to identify multiple opportunities for drug repurposing: Primary screen for BT-37 cells (AID 1347094)
Conditions: BT-37 viability, CellTiter-Glo luminescence, 48 h; series mostly up to 57.3 µM
Source text: Drug repurposing or repositioning has been offered as a strategy for drug development in oncology programs. This approach has special potential for childhood cancers and other rare or orphan diseases, where the expected return on new drug development has been a disincentive to pharmaceuticals. […] In this project we exploit the poly-pharmacology of drugs to discover new indications via phenotypic screening of a panel of 19 well-characterized cell lines derived from solid tumors seen in children and adolescents. The goal is to identify approved drugs with previously unrecognized anticancer properties that has the potential to reveal new mechanisms and biological processes involved in carcinogenesis or drug resistance. We employed a titration-based paradigm (quantitative high-throughput screening or qHTS), where all compounds were tested at multiple concentrations for their effect on cell viability. Concentration-response curves (CRCs) were derived directly from the primary screen, and both potency and efficacy values were used to identify compounds with robust bioactivity profiles. We screened the NIH Chemical Genomics Center (NCGC) Pharmaceutical Collection (NPC) and Mechanism Interrogation Plate (MIPE) small molecule collections of approved and investigational compounds against these cell lines; and measured metabolically active cells after 48 hours of compound treatment as a proxy for cell viability. […] Assay Submitter: Nathalia J. Martinez, National Center for Advancing Translational Sciences, National Institutes of Health, Rockville, MD, USA; email: natalia.martinez@nih.gov Shen, M et al. Quantitative high-throughput phenotypic screening of pediatric cancer cell lines identifies multiple opportunities for drug repurposing. Oncotarget 2017 Dec 19;9(4):4758-4772. PMID 29435139.
The cells were obtained from University of North Carolina (UNC), Pediatric Preclinical Testing Program (PPT), and Coriell Institute (CI). qHTS cell viability assay: Cells were assayed in growth media at a density of 500-1,000 cells/well. Five microliters of cells were dispensed into 1,536-well, white, solid-bottom, TC-treated plates (Greiner Bio One) using a multidrop dispenser and incubated at 37 degrees C, 5% CO2, under a humidified atmosphere for 5 hours. Twenty-three nanoliters of compounds and controls (neutral control DMSO or positive control bortezomib at final concentration of 2.3 µM) were subsequently transferred by Kalypsys pintool. For primary screens, the MIPE collection was tested at 11-point dilutions (final concentrations range from 0.78 nM to 46 µM) and the NPC collection at 8-point dilutions (final concentrations range from 0.59 nM to 46 µM). Compounds tested in follow-up screens were assayed at 11-point dilutions. Cells were incubated for 48 hours, followed by addition of 3 µL of CellTiter-Glo (Promega). After a 15 min incubation at room temperature, samples were analyzed for luminescence intensity using a ViewLux High-throughput CCD imager equipped with clear filters.
Potency means the concentration at half of the fitted maximal effect.

**Q.** Which Potency does the source give for `O=C(OCC#CCSc1nnc(-c2cccc3ccccc23)o1)c1cc2ccccc2s1` here?
**A.** The Potency was “inactive”.

**Q.** For `CCCCCN(C)CCC(O)(P(=O)(O)O)P(=O)(O)O`, which Potency is on record?
**A.** The Potency was “inactive”.

**Q.** With `Cc1cnc(C(=O)O)c[n+]1[O-]` as the molecule, how does the Potency read?
**A.** The Potency was “inactive”.

**Q.** Which Potency does the source give for `COc1cc2nc(-c3ccc(N4CCN(C)CC4)cc3)nc(NCCN3CCOCC3)c2cc1OC` here?
**A.** Its Potency is 3.06 µM (active).

**Q.** Which Potency does the source give for `CON=C(C(=O)N[C@@H]1C(=O)N2C(C(=O)OCOC(=O)C(C)(C)C)=C(C=Cc3scnc3C)CS[C@H]12)c1csc(N)n1` here?
**A.** The Potency was “inactive”.

**Q.** With `CN1C[C@H]2c3ccccc3Oc3ccc(Cl)cc3[C@@H]2C1` as the molecule, how does the Potency read?
**A.** The Potency was “inactive”.

**Q.** Which Potency does the source give for `CS(=O)c1ccc(-c2nc(-c3ccc(F)cc3)c(-c3ccncc3)[nH]2)cc1` (stereo not given) here?
**A.** Its Potency is 17.7 µM (active).

**Q.** Which Potency does the source give for `COc1ccc(-c2nc(N3CCOCC3)c3sc(CN(C)c4ncc(C(=O)NO)cn4)cc3n2)cn1` here?
**A.** Its Potency is 0.0069 µM (active).

**Q.** Which Potency does the source give for `CC1(C)Cc2c(sc(NC(=S)NC(=O)c3ccccc3)c2C(=O)O)CO1` here?
**A.** The Potency was “inactive”.

**Q.** For `N#C[C@H]1C[C@H]2C[C@@H]2N1C(=O)[C@@H](N)C12CC3CC(CC(O)(C3)C1)C2`, which Potency is on record?
**A.** The Potency was “inactive”.

**Q.** Which Potency does the source give for `CC(C)(C)Cn1c(N)nc2ccc(-c3[nH]c(C(C)(C)C)nc3-c3ccc(F)cc3)nc21` here?
**A.** The Potency was 24.3 µM (active).

**Q.** Which Potency does the source give for `O=c1c(-c2ccc(O)cc2)coc2cc(O)ccc12` here?
**A.** Its Potency is “inactive”.

**Q.** For `O=C(Nc1ccccc1-c1cn2c(CN3CCNCC3)csc2n1)c1cnc2ccccc2n1`, which Potency is on record?
**A.** Its Potency is 27.3 µM (active).

**Q.** For `CC(C)NCC(O)COc1cccc2[nH]ccc12` (stereo not given), which Potency is on record?
**A.** Its Potency is “inactive”.

**Q.** For `Oc1ccc(C2=Cc3ccc(O)cc3OC2)cc1`, which Potency is on record?
**A.** Its Potency is 12.2 µM (active).

**Q.** Which Potency does the source give for `O=C(O)CCc1nc(-c2ccccc2)c(-c2ccccc2)o1` here?
**A.** Its Potency is “inactive”.

**Q.** Which Potency does the source give for `CC(=NNC(=S)N1CCC1)c1ccccn1` here?
**A.** The Potency was 0.0054 µM (active).

**Q.** Which Potency does the source give for `CCC(=O)NC[C@H](Cc1ccc(OCCc2nc(-c3ccccc3)oc2C)cc1)NC(C)=CC(=O)c1ccc(C(F)(F)F)cc1` here?
**A.** The Potency was 3.06 µM (active).

**Q.** Which Potency does the source give for `O=c1c(-c2ccc(O)cc2)coc2cc(OC3O[C@H](CO)[C@H](O)[C@H](O)[C@H]3O)cc(O)c12` (stereo not given in full) here?
**A.** The Potency was 21.7 µM (active).

**Q.** For `NC(=O)c1cccc(-c2cc(Nc3ccc(OC(F)(F)F)cc3)ncn2)c1`, which Potency is on record?
**A.** Its Potency is “inactive”.

**Q.** Which Potency does the source give for `COc1ccc2c3c1OC1C[C@@H](O)C=C[C@@]31CCN(C)C2` (stereo not given in full) here?
**A.** The Potency was “inactive”.

**Q.** With `O=C1NC(=O)C(=Cc2cccc(C(F)(F)F)c2)S1` as the molecule, how does the Potency read?
**A.** The Potency was “inactive”.

**Q.** Which Potency does the source give for `CC(C)(C)c1cc(C(=O)O)c(NC(=O)Nc2ccc3[nH]ncc3c2)s1` here?
**A.** The Potency was “inactive”.

**Q.** For `O=c1cc(-c2cccc3c2Sc2ccccc2S3)oc(N2CCOCC2)c1`, which Potency is on record?
**A.** The Potency was “inactive”.

**Q.** For `NS(=O)(=O)c1cccc2c1C(=O)c1cccc(O)c1C2=O`, which Potency is on record?
**A.** Its Potency is 0.432 µM (active).

**Q.** Which Potency does the source give for `CC(C)(C)COc1ccc(-n2cc(C(=O)O)cn2)cc1C#N` here?
**A.** Its Potency is “inactive”.

**Q.** For `COc1ncc(-c2ccc3nccc(-c4ccnnc4)c3c2)cc1NS(=O)(=O)c1ccc(F)cc1F`, which Potency is on record?
**A.** The Potency was 0.0611 µM (active).

**Q.** Which Potency does the source give for `c1cc(-c2sc(-c3ccncc3)c(-c3ccncc3)c2-c2ccncc2)ccn1` here?
**A.** The Potency was “inactive”.

**Q.** With `Nc1ncnc2ccccc12` as the molecule, how does the Potency read?
**A.** The Potency was “inactive”.

**Q.** Which Potency does the source give for `CC=CC(=O)N(CC)c1ccccc1C` here?
**A.** The Potency was 30.6 µM (active).

**Q.** For `O=C(CCN1CCN(C(=O)OCc2cc(Cl)cc(Cl)c2)CC1)c1ccc2[nH]c(=O)oc2c1`, which Potency is on record?
**A.** The Potency was “inactive”.

**Q.** Which Potency does the source give for `O=C(Nc1c(Cl)cncc1Cl)c1ccc(OC(F)F)c(OCC2CC2)c1` here?
**A.** Its Potency is “inactive”.

**Q.** Which Potency does the source give for `CCn1cc(C(=O)O)c(=O)c2ccc(C)nc21` here?
**A.** The Potency was “inactive”.

**Q.** Which Potency does the source give for `CC1(C)CCC[C@@]2(C)[C@@H]1CC[C@@]1(C)OC(=O)C[C@H]21` here?
**A.** Its Potency is “inactive”.

**Q.** With `COC1CCC(N(C(=O)C2CCC(C)CC2)c2cc(C3=CCCCC3)sc2C(=O)O)CC1` (stereo not given) as the molecule, how does the Potency read?
**A.** The Potency was “inactive”.

**Q.** Which Potency does the source give for `NC1CCC(Nc2nc(Nc3ccc(C(=O)N4CCCCC4)cc3)c3ncn(-c4cccc(F)c4)c3n2)CC1` (stereo not given) here?
**A.** The Potency was “inactive”.

**Q.** With `Cc1nnc(C(C)C)n1C1C[C@H]2CC[C@@H](C1)N2CC[C@H](NC(=O)C1CCC(F)(F)CC1)c1ccccc1` (stereo not given in full) as the molecule, how does the Potency read?
**A.** Its Potency is “inactive”.

**Q.** For `O=C(CCCCCCC(=O)Nc1ccccc1)NO`, which Potency is on record?
**A.** The Potency was 5.5 µM (active) and 7.69 µM (active).

**Q.** For `CC#CCn1c(N2CCC[C@@H](N)C2)nc2c1c(=O)n(Cc1nc(C)c3ccccc3n1)c(=O)n2C`, which Potency is on record?
**A.** Its Potency is “inactive”.

**Q.** For `CCN(CC)CCNC(=O)c1ccc(N)cc1`, which Potency is on record?
**A.** The Potency was “inactive”.

From PubChem BioAssay (NCATS)
